Only some compounds are listed: those with a hit (about 19% of all), similar ones and a draw of the others.
TGFb SMAD3 inh: qHTS for Inhibitors of TGF-b; HepG2 CAGA-GFP TGF-b/SMAD3 reporter, GFP fluorescence, 18 h; TGF-beta stimulated, 500 pg/mL final; Potency, µM (titrated, usually from 46.1 µM), inactives show at the highest dose activity, negative = inhibition, usual class: inhibitors; 410,000 compounds, 1.2% hits; AID 588855, 2011; note: potency is the fitted concentration of half-maximal effect; % is set by controls: 0 for no effect and ±100 for the full control effect; nearly all actives have a fitted effect of over 65% in size
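Read-out: total well GFP (ex488/em500-530) summed from mean per-cell fluorescence. Cells: HEPG2 CAGA-GFP, 1% FBS DMEM, 18 h at 37 degrees C with 500 pg/mL final TGF-beta. Unstimulated wells served as the full-inhibition control; stimulated DMSO wells = 0%.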
DT40 TDP1 no CPT: qHTS for Inhibitors of human tyrosyl-DNA phosphodiesterase 1 (TDP1): qHTS in cells in absence of CPT; AID 686978, 2013; 420,000 compounds, 15% hits; DT40 Tdp1-/- hTDP1 cells, no CPT, ATP luminescence, 48 h; Potency, µM (titrated, usually from 46.2 µM), inactives show at the top dose activity change, negative = growth inhibition, most hits filed as inhibitors; note: potency is the fitted concentration of half-maximal effect; % is set by controls: 0 for no effect and ±100 for the full control effect; nearly all actives have a fitted effect of over 55% in size
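Growth kinetics read by CellTiter-Glo luminescence after ≥48 hr at 37 °C. Cells: DT40 Tdp1-/- stably carrying human TDP1, 400 per well, compound exposure in the absence of CPT (DMSO vehicle).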
IL1B secr inh: qHTS for Inhibitors of Inflammasome Signaling: IL-1-beta AlphaLISA Primary Screen | THP-1 LPS/ATP IL-1B secretion, AlphaLISA, 16 h; active compounds read low | activity change, % at 57.5 µM | 360,000 compounds, 4.7% hits; in the data active = activity change below about -50%; inconclusive = mostly about -30% to -49%; note: % is set by controls: 0 for no effect and ±100 for the full control effect
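Secreted IL-1B measured by AlphaLISA bead assay after 16 h compound exposure of THP-1 cells; compounds (final up to 57.5 uM) added 1 h before LPS (250 ng/mL) and ATP (1.25 mM) stimulation; lower signal means less secretion.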
TDP1 inh: qHTS Assay for Inhibitors of Tyrosyl-DNA Phosphodiesterase (TDP1) | recombinant TDP1, AlphaScreen DNA substrate cleavage | Potency, µM (series often up to 130 µM), without a hit: at the top dose activity change, negative = inhibition, usual class: inhibitors | 350,000 compounds, 0.28% hits; note: potency is the fitted concentration of half-maximal effect; % is set by controls: 0 for no effect and ±100 for the full control effect; nearly all actives have a fitted effect of over 40% in size
Target sequence (Q9NUW8 whole entry, looked up): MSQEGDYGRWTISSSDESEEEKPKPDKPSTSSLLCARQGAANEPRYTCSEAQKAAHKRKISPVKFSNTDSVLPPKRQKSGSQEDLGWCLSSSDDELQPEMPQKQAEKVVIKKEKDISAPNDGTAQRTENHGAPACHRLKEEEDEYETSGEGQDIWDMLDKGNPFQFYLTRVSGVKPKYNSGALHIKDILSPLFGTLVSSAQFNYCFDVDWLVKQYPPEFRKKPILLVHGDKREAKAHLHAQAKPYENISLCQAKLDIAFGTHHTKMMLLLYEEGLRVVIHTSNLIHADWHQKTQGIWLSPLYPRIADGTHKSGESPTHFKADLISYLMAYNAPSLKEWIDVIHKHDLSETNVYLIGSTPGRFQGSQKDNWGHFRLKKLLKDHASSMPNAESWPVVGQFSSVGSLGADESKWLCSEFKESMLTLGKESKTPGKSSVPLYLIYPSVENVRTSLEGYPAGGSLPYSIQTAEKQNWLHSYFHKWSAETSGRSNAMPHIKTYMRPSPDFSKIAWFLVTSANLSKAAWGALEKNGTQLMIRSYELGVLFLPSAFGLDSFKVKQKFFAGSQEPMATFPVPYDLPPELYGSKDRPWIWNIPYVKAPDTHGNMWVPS
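Compounds were preincubated with Tdp1 (1 nM final) for 15 min at room temperature before substrate (15 nM final) started a 5 min reaction; beads (10 ug/ml final) were then added for 10 min before AlphaScreen detection.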
TDP1 cell CPT: qHTS for Inhibitors of human tyrosyl-DNA phosphodiesterase 1 (TDP1): qHTS in cells in presence of CPT; chicken DT40 Tdp1-/-;hTDP1 cells + 20 nM CPT, ATP luminescence, 48 h; Potency, µM (top dose mostly 46.2 µM), inactives show at the highest dose activity change, negative = growth inhibition, hits mostly inhibitors; 420,000 compounds, 12% hits; note: potency is the fitted concentration of half-maximal effect; % is set by controls: 0 for no effect and ±100 for the full control effect; nearly all actives have a fitted effect of over 55% in size
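Chicken DT40 Tdp1-/- cells stably complemented with human TDP1 were seeded at 400 cells/well in medium containing 20 nM camptothecin, exposed to pin-transferred compounds, and grown at 37 °C for at least 48 hr. Viability was read as ATP luminescence.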
HepG2 viability: qHTS for Inhibitors of TGF-b: Cytotox Counterscreen. HepG2 CAGA-GFP viability, ATP luminescence, 18 h. 410,000 compounds, 0.76% hits. AID 588856, 2011. Potency, µM (doses to about 46.1 µM), inactives show top-dose activity change, negative = cytotoxicity, most hits filed as cytotoxic; note: potency is the fitted concentration of half-maximal effect
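HepG2 CAGA-GFP cells (1000/well, DMEM with 1% FBS) received compound, then TGF-beta at 500 pg/mL final, and were incubated 18 hours at 37 degrees C. Viability was read by CellTiter-Glo luminescence. Media-only wells were set as complete cell-killing and DMSO as no toxicity.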
The depositor's hits bear a star; [ ] = another dose, or the depositor's remark. Unless noted, calls come from the whole dose curve; as a rule, active = well fitted curve in the direction sought with a large enough effect; inconclusive = small, poorly fitted or top-dose-only effect, or another doubt; inactive = no such curve, though single readings can be large; an effect the other way counts as inactive or inconclusive.

Results for CC(C)(C)c1ccccc1NC(=O)c1ccc2c(c1)SC1=NS(=O)(=O)CCN12 ?
TGFb SMAD3 inh: -9%; DT40 TDP1 no CPT: inconclusive; IL1B secr inh: -26; TDP1 inh: 4%; TDP1 cell CPT: 29µM*; HepG2 viability: -13%

How did O=C(N/N=C/c1ccccc1C(=O)O)c1ccccc1Br do in these assays?
TGFb SMAD3 inh: -1%; DT40 TDP1 no CPT: -3%; IL1B secr inh: 12; TDP1 inh: -3%; TDP1 cell CPT: 19%; HepG2 viability: -5%

How did COc1cccc(-n2nnc(-c3nc(-c4ccccc4F)no3)c2C)c1 do in these assays?
TGFb SMAD3 inh: 2%; DT40 TDP1 no CPT: inconclusive; TDP1 inh: 8%; TDP1 cell CPT: inconclusive; HepG2 viability: -15%

Results for O=c1[nH]c(CSc2nnnn2-c2ccc(Cl)cc2)nc2ccccc12 ?
TGFb SMAD3 inh: 9%; DT40 TDP1 no CPT: inconclusive; IL1B secr inh: 54; TDP1 inh: -8%; TDP1 cell CPT: -27%; HepG2 viability: -1%

How did Cc1cccc(C)c1NC(=O)CCCN1CC(C)OC(C)C1 (centres undefined) do in these assays?
TGFb SMAD3 inh: 0%; DT40 TDP1 no CPT: -2%; IL1B secr inh: -3; TDP1 inh: -1%; TDP1 cell CPT: -2%; HepG2 viability: -34%

What do the screens show for `NC(=O)c1ccsc1NC(=O)c1coc2ccccc2c1=O`?
TGFb SMAD3 inh: -24%; DT40 TDP1 no CPT: 29µM*; IL1B secr inh: -3; TDP1 inh: -2%; TDP1 cell CPT: inconclusive; HepG2 viability: -15%

What do the screens show for `Cc1cc(C(=O)Nc2sc(C)c(-c3ccc(F)cc3)c2C(N)=O)no1`?
TGFb SMAD3 inh: inconclusive; DT40 TDP1 no CPT: -14%; IL1B secr inh: 0; TDP1 inh: 6%; TDP1 cell CPT: -16%; HepG2 viability: -16%

How did Cc1c(NS(=O)(=O)c2cc(C(=O)OCC(=O)c3ccccc3F)ccc2Cl)c(=O)n(-c2ccccc2)n1C do in these assays?
TGFb SMAD3 inh: -14%; DT40 TDP1 no CPT: -26%; IL1B secr inh: 10; TDP1 cell CPT: -16%; HepG2 viability: -1%

How did CCOc1ccc(NC(=O)c2cn3c4c(ccc(Cl)c4c2=O)OC(C)C3)cc1 (centres undefined) do in these assays?
TGFb SMAD3 inh: 2%; DT40 TDP1 no CPT: -1%; TDP1 inh: 5%; TDP1 cell CPT: -3%; HepG2 viability: 0%

Results for CC1Sc2ccc(S(=O)(=O)N3CCC(C(=O)N(C)Cc4ccco4)CC3)cc2NC1=O (centres undefined) ?
TGFb SMAD3 inh: inconclusive; DT40 TDP1 no CPT: inconclusive; IL1B secr inh: -12; TDP1 inh: 4%; TDP1 cell CPT: 15µM*; HepG2 viability: 1%

How did COc1ccc(C(N)c2csc(NC(=O)Nc3ccccc3C(C)(C)C)n2)cc1 (centres undefined) do in these assays?
TGFb SMAD3 inh: inconclusive; DT40 TDP1 no CPT: inconclusive; IL1B secr inh: -29; TDP1 cell CPT: inconclusive; HepG2 viability: -54%

How did OCCNc1nc(Nc2ccc(Br)cc2)nc2ccccc12 do in these assays?
TGFb SMAD3 inh: inconclusive; DT40 TDP1 no CPT: 6.5µM*; IL1B secr inh: -101*; TDP1 inh: 3%; TDP1 cell CPT: 5.8µM*; HepG2 viability: 2%

What do the screens show for `CC(C)=CCC1(CC=C(C)C)C(=O)C(C(=O)c2ccccc2)=C2OC(C)(C)CCC2(CC=C(C)C)C1=O` (centres undefined)?
TDP1 inh: 10%[21 µM]

Results for Cc1cccc(NC(=O)CSc2nnc3[nH]c(=O)cc(-c4ccccc4)n23)c1C ?
TGFb SMAD3 inh: 2%; DT40 TDP1 no CPT: -11%; TDP1 inh: 0%; TDP1 cell CPT: inconclusive; HepG2 viability: -23%

How did O=C(COc1ccccc1-c1ccccc1)N/N=C/c1cccnc1 do in these assays?
TGFb SMAD3 inh: -13%; DT40 TDP1 no CPT: 13µM*; IL1B secr inh: 75; TDP1 inh: -1%; TDP1 cell CPT: 15µM*; HepG2 viability: -21%

Results for COC(=O)C1(C)CCCC2(C)C3CCC(C(C)C)C(CO)C3C(CO)CC12 (centres undefined) ?
TGFb SMAD3 inh: -14%; DT40 TDP1 no CPT: inconclusive; IL1B secr inh: -60*; TDP1 cell CPT: inconclusive; HepG2 viability: -40%

Results for Cc1cc(C)c(C(N)=O)c(Nc2cccc(Cl)c2C)n1 ?
TGFb SMAD3 inh: 0%; DT40 TDP1 no CPT: inconclusive; IL1B secr inh: -2; TDP1 inh: 6%; TDP1 cell CPT: inconclusive; HepG2 viability: 2%

How did O=C(c1ccc(F)cc1)N1CCN(C(=O)c2ccc([N+](=O)[O-])cc2)CC1 do in these assays?
TGFb SMAD3 inh: 13%; DT40 TDP1 no CPT: -5%; IL1B secr inh: -10; TDP1 inh: -6%; TDP1 cell CPT: -27%; HepG2 viability: -4%

Results for CCC(C)NC(=O)c1ccc2nc(-c3ccco3)c(-c3ccco3)nc2c1 (centres undefined) ?
TGFb SMAD3 inh: -15%; DT40 TDP1 no CPT: 13µM*; TDP1 cell CPT: 16µM*; HepG2 viability: -19%

What do the screens show for `CCOc1ccc(C(=O)NC(C(=O)NCc2ccccc2OC)C(C)C)cc1` (centres undefined)?
TGFb SMAD3 inh: 9%; DT40 TDP1 no CPT: inconclusive; IL1B secr inh: 6; TDP1 inh: 2%; TDP1 cell CPT: inconclusive; HepG2 viability: 6%

How did CCC(=O)NC(c1cc(Cl)c2cccnc2c1O)C1CC1 (centres undefined) do in these assays?
TGFb SMAD3 inh: 2µM*; TDP1 inh: 0%; HepG2 viability: -23%

How did CC(Sc1nc2cc([N+](=O)[O-])ccc2n1-c1ccc(F)cc1)C(=O)NCc1ccc2c(c1)OCO2 (centres undefined) do in these assays?
TGFb SMAD3 inh: 2%; DT40 TDP1 no CPT: 15µM*; IL1B secr inh: -30; TDP1 inh: -1%; TDP1 cell CPT: 16µM*; HepG2 viability: 1%

Results for O=C(NCc1ccccc1)C1CCN(S(=O)(=O)c2ccc(N3CCCC3=O)cc2)CC1 ?
TGFb SMAD3 inh: -10%; DT40 TDP1 no CPT: 21µM*; IL1B secr inh: -21; TDP1 inh: 2%; TDP1 cell CPT: -20%; HepG2 viability: -18%

Results for CCOc1ccccc1NC(=O)CN(c1ccc(OC)cc1)S(=O)(=O)c1c(C)noc1C ?
TGFb SMAD3 inh: inconclusive; DT40 TDP1 no CPT: 3.3µM*; IL1B secr inh: 41; TDP1 inh: 2%; TDP1 cell CPT: 2.9µM*; HepG2 viability: 0%

What do the screens show for `Cc1ccc2nc(SCC(=O)N3N=C(c4cccs4)CC3c3ccc(F)cc3)nc(=O)n2c1` (centres undefined)?
TGFb SMAD3 inh: 0%; DT40 TDP1 no CPT: inconclusive; IL1B secr inh: inconclusive; TDP1 cell CPT: -19%; HepG2 viability: -1%
